Source: PubChem BioAssay (NCI)
About 83,000 compounds went through this panel and 20% of them were active in at least one assay; those are over-represented in the sample as a whole.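 A percent growth of 40 corresponds to 60% growth inhibition; 0 means no net growth; -100 means all cells died. Active threshold: below 10.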 Unmarked numbers belong to inactive results. Active and inactive are the calls of the source.

Key:
Assay in all cases: NCI-60 one-dose screen, 48 h (100 = growth as untreated, 0 = no growth, -100 = all killed)
Conditions in all cases: 10 µM unless noted
NCI-H23 lung = system: NCI-H23 lung
NCI-H226 lung = system: NCI-H226 lung
NCI-H322M lung = system: NCI-H322M lung
HOP-62 NSCLC = system: HOP-62 NSCLC
NCI-H460 lung = system: NCI-H460 lung
HOP-92 NSCLC = system: HOP-92 NSCLC
NCI-H522 lung = system: NCI-H522 lung
A549/ATCC NSCLC = system: A549/ATCC NSCLC
786-0 renal = system: 786-0 renal
COLO 205 colon = system: COLO 205 colon
DU-145 prostate = system: DU-145 prostate
K-562 leukemia = system: K-562 leukemia
MALME-3M melanoma = system: MALME-3M melanoma
MDA-MB-231 breast = system: MDA-MB-231 breast
RXF 393 renal = system: RXF 393 renal
SF-268 CNS = system: SF-268 CNS
SF-295 CNS = system: SF-295 CNS
SF-539 CNS = system: SF-539 CNS
UACC-257 melanoma = system: UACC-257 melanoma
M14 melanoma = system: M14 melanoma

| SMILES | growth (NCI-H23 lung) [%] | growth (NCI-H226 lung) [%] | growth (NCI-H322M lung) [%] | growth (HOP-62 NSCLC) [%] | growth (NCI-H460 lung) | growth (HOP-92 NSCLC) [%] | growth (NCI-H522 lung) | growth (A549/ATCC NSCLC) [%] | growth (786-0 renal) [%] | growth (COLO 205 colon) | growth (DU-145 prostate) [%] | growth (K-562 leukemia) | growth (MALME-3M melanoma) [%] | growth (MDA-MB-231 breast) | growth (RXF 393 renal) [%] | growth (SF-268 CNS) [%] | growth (SF-295 CNS) [%] | growth (SF-539 CNS) | growth (UACC-257 melanoma) [%] | growth (M14 melanoma) [%] |
| --- | --- | --- | --- | --- | --- | --- | --- | --- | --- | --- | --- | --- | --- | --- | --- | --- | --- | --- | --- | --- |
| CC1(C)C(=O)CC[C@]2(C)[C@H]3C(=O)C=C4[C@@H]5C[C@@](C)(C(=O)NCCNCCN)CC[C@]5(C)CC[C@@]4(C)[C@]3(C)CC[C@@H]12 | 98.4 | 96.8 | 108 | 94.1 | 99.2% | 66.2 | 111% | 97.6 | 99.9 | 108% | 102 | 86.6% | 92.2 | 102% | 103 | 83.9 | 101 | 98.7% | 101 |  |
| O=C(N/N=C/c1ccccc1SSc1ccccc1/C=N/NC(=O)c1ccccc1)c1ccccc1 | 33.5 | 44.8 | 46.5 | 20.2 | 10% (active) | 59.6 | 54% | 49.6 | 23.6 | 6.05% (active) | 35.3 | 18.3% | 48.9 | 44.7% | 34.2 | 32 | 38.2 | 26.9% | 45.1 |  |
| COc1cc(OC)c2c(c1)c1nc3cc(C)c(C)cc3nc1n2CCN(C)C | 91.3 | 90.5 | 87.1 | 79.4 | 84.8% | 81.7 | 79.2% | 80.4 | 83.9 | 74.9% | 90.2 | 78.3% | 80.9 | 79.5% | 96.2 | 93.7 | 90.2 | 86% | 94.9 | 84.2 |
| COc1ccc(-c2cc(=O)oc3ccc(Cl)cc23)cc1F | 18.1 | 49.1 | 46.9 | 20.8 | 7.67% (active) | 33.6 | -27.8% (active) | 10.8 | 25 | -26.4% (active) | 14.7 | 7.21% (active) | 103 | 21.8% | 38.7 | 26.2 | 20.4 | -2.9% (active) | 47.3 | 15.3 |
| COc1ccc(-c2n[nH]nc2-c2cc3ccccc3s2)cc1O | 27.9 | 51.6 | 58.8 | 24.1 | 10.1% | 49.9 | -5.47% (active) | 15 | 33.6 | 51.4% | 25.1 | 5.55% (active) | 74.7 | -3% (active) | 16.4 | 37 | 26.9 | -13.4% (active) | 50.2 |  |
| CCc1cccc(CC)c1NC(=O)c1sc2nc3c(cc2c1N)CCCC3 | 87 | 83.2 | 92.8 | 50.5 | 91.1% | 51.2 | 41.9% | 69.7 | 87.8 | 105% | 98.6 | 26.6% | 54.3 | 79.5% | 81.6 | 82.6 | 45.7 | 74.5% |  |  |
| Cn1c(=O)c2c(ncn2CC(=O)Nc2ccc(S(N)(=O)=O)cc2)n(C)c1=O | 104 | 105 | 107 | 94.8 | 108% | 90.1 | 86.7% | 88.3 | 94.9 | 105% | 107 | 97.4% | 118 | 105% | 106 | 101 | 103 | 96.3% |  |  |
| CN1CCN(CC#CCn2c3c(c4ccccc42)C[C@]2(C)[C@H]4CC[C@@H]5[C@H]6[C@H]7OC(=O)[C@@]6(CCC7(C)C)CC[C@@]5(C)[C@]4(C)CC[C@H]2C3(C)C)CC1 | 92.7 | 91.6 | 106 | 95.2 | 98.6% | 67.4 | 102% | 58.6 | 107 | 108% | 35.4 | 12.7% | 113 | 42.7% | 67.1 | 92.9 | 104 | 89.1% | 109 |  |
